From PubChem
SKN-1 inh = C. elegans SKN-1 inhibition. C. elegans VP596 Pgst-4::GFP/RFP ratio, acrylamide-induced, 24 h. hit rate 0.49% among 360,000. AID 624304. inhibition, % at 21.8 µM;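 active means interference check ratio from 0.5 to 1.5 plus GFP to RFP signal ratio inhibition reaching or exceeding a fixed threshold, cut at about 30% in these data, passing the limit was not always enough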
ATG4B inhibitor = blocks human ATG4B protease cleavage of LC3 substrate; inhibition, % at 8.33 µM; ATG4B cleavage of LC3-PLA2, NBD-HPC fluorescence, 1 h; hit rate 0.51% among 340,000; in the data active means inhibition above about 40%
CHRM1 PAM = potentiates human M1 receptor response to acetylcholine; CHO-K1 hM1, Fluo-8 calcium fluorescence, ACh EC20; 0% = ACh EC20, 100% = maximal ACh; AID 588819; activation, % at 3 µM; hit rate 0.088% among 360,000; P11229; in the data active means activation above about 19%, passing the limit was not always enough
Target sequence (P11229 whole entry, looked up): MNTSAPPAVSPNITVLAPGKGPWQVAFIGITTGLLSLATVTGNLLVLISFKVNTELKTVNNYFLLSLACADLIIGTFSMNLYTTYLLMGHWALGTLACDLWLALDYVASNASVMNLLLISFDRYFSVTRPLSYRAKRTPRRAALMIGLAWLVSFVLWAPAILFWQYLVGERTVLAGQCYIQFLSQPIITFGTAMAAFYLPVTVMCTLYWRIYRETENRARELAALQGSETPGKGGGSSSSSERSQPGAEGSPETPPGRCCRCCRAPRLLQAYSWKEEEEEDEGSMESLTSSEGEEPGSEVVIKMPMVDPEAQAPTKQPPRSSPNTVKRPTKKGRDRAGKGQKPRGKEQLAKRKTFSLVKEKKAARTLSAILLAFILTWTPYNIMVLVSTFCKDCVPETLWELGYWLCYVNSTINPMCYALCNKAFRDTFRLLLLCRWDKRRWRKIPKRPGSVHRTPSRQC
CHRM1 antagonist = human CHRM1 antagonism | CHO-K1 hM1, Fluo-8 calcium fluorescence, ACh EC80 antagonist | P11229 | inhibition, % at 3 µM | hit rate 1.3% among 360,000;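 active means percent inhibition above its own plate's cutoff, namely the mean of that plate's compound wells plus 3 SD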;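 further: peak over basal fluorescence ratio during 140 s after agonist addition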
Myeloid diff MLP = myeloid differentiation induction; hit rate 1% among 360,000; AID 624256; calls only at 10 µM; ER-HoxA9 myeloid progenitors, lysozyme-GFP differentiation, flow cytometry;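 active means normalized GFP-positive differentiation at or above the plate's own cutoff, the solvent-only control mean plus 3 SD; inconclusive means no clear call, values can overlap the other calls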;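 further: cells exposed to compound for four days before flow analysis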
M1 ag = activates human CHRM1 receptor; P11229; CHO-K1 hM1, Fluo-8 calcium fluorescence, agonist mode; 0% DMSO, 100% acetylcholine EC100; activation, % at 3 µM; hit rate 0.33% among 360,000;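 active means activation above the run's mean compound activation plus 3 SD, cut at about 16% in these data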;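 further: peak over basal fluorescence ratio within a 140 s kinetic read after compound addition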
ATG4B confirm = confirmation of human ATG4B inhibitors. AID 504757. shares compounds with ATG4B inhibitor. ATG4B protease fluorescent substrate cleavage assay. inhibition, % at 8.33 µM. hit rate 92% among 320; in the data active means inhibition above about 39%
PLA2 counter = inhibits human PLA2, flagging false ATG4B inhibitors; hit rate 66% among 1,600; inhibition, % at 8.33 µM; purified PLA2, NBD-C6-HPC fluorescence, 45 min; shares compounds with ATG4B inhibitor; AID 588402; in the data active means inhibition above about 50%
Target sequence (P04054 whole entry, looked up): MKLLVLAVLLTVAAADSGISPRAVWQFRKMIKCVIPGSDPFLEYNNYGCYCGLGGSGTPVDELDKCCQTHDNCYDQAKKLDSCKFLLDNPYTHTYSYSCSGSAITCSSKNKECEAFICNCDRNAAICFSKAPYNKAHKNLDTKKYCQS
Large screens that a line does not name were inactive (follow-up assays come after a bar, where shown). Most compounds without a hit are left out; they make up all but 3.5% or so of the library.

S=C(NCc1cccc(Cl)c1)NC1CCCCC1	ATG4B inhibitor 59.2 | PLA2 counter 64.0
Cc1cccc(NC(=O)c2ccc(OCc3c(C)noc3C)cc2)c1	none
COc1cccc(NS(=O)(=O)c2ccc3c(c2)C2C=CCC2C(c2ccc(C(=O)O)cc2)N3)c1 (centres undefined)	ATG4B inhibitor 66.6 | ATG4B confirm 62.1 | PLA2 counter inactive
O=C(O)c1cc([N+](=O)[O-])ccc1NCc1ccccn1	none
CCCCn1c(N)c(N(CC(C)C)C(=O)c2cccc(OCc3ccccc3)c2)c(=O)[nH]c1=O	none
Cc1cccc(N2C(=O)CN(Cc3cccs3)C2=S)c1	ATG4B inhibitor 52 | PLA2 counter 74
Cc1ccc(NC(=O)c2cc(S(=O)(=O)N3CCCCC3)ccc2N2CCOCC2)cc1S(=O)(=O)N(C)C	none
COC(=O)c1ccc(CSC2=NC[C@@H]3[C@@H]4C(=O)N(Cc5ccccc5)C(=O)[C@@H]4[C@](C)(C(=O)OC)N23)cc1	none
CCOc1cc(/C=C2/SC(=O)N(CC(=O)N3CCc4ccccc4C3)C2=O)ccc1OCC(=O)O	ATG4B inhibitor 55.8, CHRM1 PAM 19.2 | ATG4B confirm 67.2 | PLA2 counter inactive
CCN(CC)c1ccc(/C=N/NC(=S)NCc2ccccc2)c(O)c1	ATG4B inhibitor 49 | PLA2 counter inactive
COc1ccc(S(=O)(=O)N2CCOCC2)cc1NC(=O)COC(=O)CCS(=O)(=O)c1ccc(C)cc1	none
CCCOc1ccc(C(=O)CCN2CCCCC2)cc1	none
Nc1nc(SCc2nnc(SCC(=O)O)n2-c2ccccc2)nc2sc3c(c12)CCCC3	ATG4B inhibitor 46 | PLA2 counter 63
CC(=O)Nc1c(Cl)cc2c(c1Cl)Cc1cc(C#N)ccc1-2	none
COc1cc(Cl)c(C)cc1N1C(=O)CN(Cc2ccccc2)C1=S	ATG4B inhibitor 52 | PLA2 counter 69
Cc1ccsc1CN1CC(=O)N(c2c(C)cccc2C)C1=S	ATG4B inhibitor 85 | PLA2 counter 93
CCC(=O)N(Cc1ccco1)c1nc(-c2ccccc2)cs1	none
OC(c1ccc(Cl)c(F)c1)c1ncc(-c2cccc(C(F)(F)F)c2)[nH]1 (centres undefined)	none (no result: ATG4B inhibitor)
COc1ccc(-n2c(CCc3ccccc3)nnc2SCC(=O)c2ccccc2)cc1	ATG4B inhibitor 60.4 | PLA2 counter 61.2
CCOc1cc2c3c(c1)C1(OCCO1)C(=O)N3C(C)(C)CC2C (centres undefined)	none
COc1ccc(CCNC(=O)CCN2C(=O)[C@@H]3Cc4ccccc4CN3C2=O)cc1OC	none
CCOC(=O)CSc1nc(C(C)C)nc2sc(C)c(C)c12	ATG4B inhibitor 61.8 | PLA2 counter 59.2
O=C(/C=C1\NC2(CCCC2)Cc2ccccc21)C(=O)N/N=C/c1ccccc1O	ATG4B inhibitor 44.4, Myeloid diff MLP inconclusive | PLA2 counter inactive
COC(=O)CSc1nc2cc(Cl)ccc2c(=O)n1C1CCCC1	ATG4B inhibitor 46 | ATG4B confirm 61 | PLA2 counter inactive
C#CCOCCOCCOCCNc1nc(N2CCN(C(=O)CCCCCCCCCCNC(=O)[C@H](CCCCN)n3cc(CCO)nn3)CC2)nc(N2CCN(C(=O)CCCCCCCCCCNC(=O)[C@H](CCCCN)n3cc(C[C@@H](C)CC)nn3)CC2)n1	ATG4B inhibitor 75 (no result: SKN-1 inh, CHRM1 PAM, CHRM1 antagonist, Myeloid diff MLP, M1 ag) | ATG4B confirm inactive | PLA2 counter inactive
CCCC(C)NC(=O)C1c2ccccc2Oc2ccccc21 (centres undefined)	none
FC(F)(F)c1cnc(COc2cc(Cl)cc(Cl)c2)c(Cl)c1	none
Cc1ccc(NC(=O)CCCC(=O)O)c(Br)c1	none
CCOc1cc(N2CCOCC2)c(OCC)cc1NC(=O)CSc1ncn[nH]1	none
Cc1ccccc1-c1nsc(SCC(=O)NCc2ccc3c(c2)OCO3)n1	ATG4B inhibitor 41 | PLA2 counter inactive
Cc1sc2nc(SCc3nnc(-c4cccs4)o3)n(C3CCCC3)c(=O)c2c1C	ATG4B inhibitor 44 | PLA2 counter 66
O=C1OCc2cc(NC(=O)C3CCCO3)ccc21 (centres undefined)	none
Cc1ccc(C)c(N2CCN(C(=O)CCn3c(=S)[nH]c4cc5c(cc4c3=O)OCO5)CC2)c1	ATG4B inhibitor 51.5 | PLA2 counter 50.4
O=C(COC(=O)c1ccc2[nH]c3c(c2c1)CCCC3)Nc1ccccc1Cl	none
CCCCCCCC1=NN(c2ccc(S(=O)(=O)O)cc2)C(=O)C1N=O (centres undefined)	none (no result: ATG4B inhibitor)
O=S(=O)(Nc1nc2ccccc2nc1N1CCc2ccccc2C1)c1ccc(Cl)cc1	ATG4B inhibitor 40.1 | ATG4B confirm 85.5 | PLA2 counter inactive
FC(F)(F)c1cccc(NC(=S)NNC(=S)NCc2ccccc2)c1	ATG4B inhibitor 42 | PLA2 counter inactive
COc1ccc([N+](=O)[O-])cc1CSc1nnc(NC(C)=O)s1	none (no result: Myeloid diff MLP)
N#Cc1ccc(NC(=O)COC(=O)c2cccc(S(=O)(=O)N3CCCC3)c2)cc1	none (no result: ATG4B inhibitor)
CCCCNC(=O)C[C@@H]1C[C@@]2(C(=O)OC)CCCCC=C2N(Cc2ccccc2)C1=O	none (no result: ATG4B inhibitor, CHRM1 PAM, CHRM1 antagonist, M1 ag)
Cc1cccc(N2C(=O)CN(Cc3sccc3C)C2=S)c1	ATG4B inhibitor 88 | PLA2 counter 92
C=CCN1C(=O)C(Cc2ccccc2Cl)SC1=Nc1ccc(C(=O)O)cc1 (centres undefined)	ATG4B inhibitor 55 | PLA2 counter 59
O=C(CCCN1C(=O)/C(=C/c2ccc3c(c2)OCO3)SC1=S)Nc1ccc(C(=O)O)cc1	none
S=C(Nc1ccc(Cl)c(Cl)c1)NC1CCCCC1	ATG4B inhibitor 48.0, CHRM1 antagonist 44.4 | PLA2 counter inactive
O=C(O)c1cc([N+](=O)[O-])ccc1NCc1ccccc1Cl	ATG4B inhibitor 48 | ATG4B confirm 64 | PLA2 counter inactive
Cc1sc2nc3c(SC(C)C(=O)O)cc(C(=O)c4ccccc4O)cn3c(=O)c2c1C (centres undefined)	ATG4B inhibitor 52.1 | PLA2 counter 53.3
Cc1cccc(OCC(=O)Nc2ccccc2-c2ccccc2)c1	ATG4B inhibitor 45 | ATG4B confirm 64 | PLA2 counter inactive
